SARS PLP yeast: SARS-CoV PLP inhibition in yeast | S. cerevisiae expressing SARS-CoV PLpro, growth rescue | Potency, µM (series often up to 32.9 µM), inactives show at the highest dose activity, positive = growth rescue, actives largely listed as activators | 330,000 compounds, 0.19% hits | AID 485353; calls by dose curve; also: 0% is about no effect; nearly all actives have a fitted effect of over 55% in size
Sm TGR block: blocks Schistosoma mansoni thioredoxin glutathione reductase. purified TGR, DTNB reduction, TNB absorbance 405 nm. Potency, µM (highest dose often 114 µM), without a hit: at the top dose activity change, negative = inhibition, usual class: inhibitors. 360,000 compounds, 3% hits; also: % is scaled to controls: 0 for no effect and ±100 for the full control effect; nearly all actives have a fitted effect of over 60% in size
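First, TGR (20 nM dispensed) and NADPH were mixed with compound. Second, a 15 min room-temperature incubation followed. Third, further NADPH and then DTNB were added to start the reaction. Finally, TNB absorbance was monitored kinetically.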
AmpC detergent: inhibitors of E. coli AmpC beta-lactamase with detergent; P00811; AmpC hydrolysis of nitrocefin, absorbance 480 nm, 0.01% Triton; Potency, µM (titrated, usually from 114 µM), inactives show top-dose activity change, negative = inhibition, actives largely listed as inhibitors; 370,000 compounds, 0.041% hits;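 also: 0% = no-compound wells and -100% = no-enzyme wells; nearly all actives have a fitted effect of over 25% in size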
Target sequence (P00811 whole entry, looked up): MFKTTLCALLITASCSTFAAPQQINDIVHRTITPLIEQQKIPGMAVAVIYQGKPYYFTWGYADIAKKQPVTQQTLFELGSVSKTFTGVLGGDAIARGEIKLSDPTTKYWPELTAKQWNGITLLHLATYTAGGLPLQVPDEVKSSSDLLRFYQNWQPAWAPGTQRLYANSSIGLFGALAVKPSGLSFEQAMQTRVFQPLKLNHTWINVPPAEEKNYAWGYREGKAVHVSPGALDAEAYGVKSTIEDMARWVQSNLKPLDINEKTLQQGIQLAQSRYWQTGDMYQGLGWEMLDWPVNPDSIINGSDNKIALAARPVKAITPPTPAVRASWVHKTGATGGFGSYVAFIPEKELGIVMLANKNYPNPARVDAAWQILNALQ
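20 mM phosphate pH 7.0 + 0.01% (detergent screen) or 0.0001% Triton X-100; 5.3 nM AmpC reagent; cpd preinc 15 min RT; nitrocefin (800 uM stock) to start; A480 q20 s × 4 min; Activity was normalised to no-enzyme and no-compound control wells.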
AmpC no deterg: inhibitors of E. coli AmpC beta-lactamase without detergent | P00811 | AmpC nitrocefin hydrolysis, absorbance 480 nm, 0.0001% Triton | Potency, µM (top dose mostly 57.1 µM), for the others: at the top dose activity change, negative = inhibition, actives largely listed as inhibitors | 330,000 compounds, 0.52% hits | AID 485341;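 also: plate controls were no compound for no effect and no enzyme for full effect; nearly all actives have a fitted effect of over 20% in size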
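20 mM phosphate pH 7.0 + 0.01% (detergent screen) or 0.0001% Triton X-100; 5.3 nM AmpC reagent; cpd preinc 15 min RT; nitrocefin (800 uM stock) to start; A480 q20 s × 4 min; Activity was normalised to no-enzyme and no-compound control wells.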
Pf growth 48h: inhibits P. falciparum growth in the first generation, 48 h; P. falciparum luciferase growth in erythrocytes, 48 h; Potency, µM (doses to about 28.7 µM), for the others: at the highest dose activity change, negative = inhibition, most hits filed as inhibitors; 310,000 compounds, 5.9% hits; AID 504832; also: % is scaled to controls: 0 for no effect and ±100 for the full control effect
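Luciferase-expressing parasites in RBCs, 2% Hct / 0.1% parasitemia final; RPMI 1640 + 0.5% Albumax; 37 C, 5% CO2, one generation; luminescence read-out, lower signal = inhibition.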
Pf growth 96h: inhibits malaria parasite growth, 96 h | P. falciparum luciferase reporter growth, 96 h | Potency, µM (top dose mostly 28.7 µM), for the others: top-dose activity change, negative = inhibition, usual class: inhibitors | 320,000 compounds, 6.9% hits | AID 504834; also: % is scaled to controls: 0 for no effect and ±100 for the full control effect
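Readout is luminescence from an integrated firefly luciferase in P. falciparum. Red cells, 2% hematocrit and 0.05% parasitemia final, were cultured with compound through two parasite generations (96 hours) at 37 C, 5% CO2.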
Active calls of the source: *; ? = inconclusive; nt = no result given; [ ] = another dose, or the depositor's remark. The list is not random: actives were taken first. Their share in the collection is about 12%. Unless noted, calls follow the shape of the dose curve; as a rule, active = well fitted curve in the direction sought with a large enough effect; inconclusive = small, poorly fitted or top-dose-only effect, or another doubt; inactive = no such curve, though single readings can be large; an effect the other way counts as inactive or inconclusive. Potency is read from the fitted curve at half-maximal effect.

SMILES	SARS PLP yeast	Sm TGR block	AmpC detergent	AmpC no deterg	Pf growth 48h	Pf growth 96h
COc1cc2c(cc1OC)C(C1C(=O)CC(C)CC1=O)N(C(=O)CCl)CC2 (centres undefined)	-4%	?	-10%	-15%	12%	2%
COc1ccc(OC)c2[nH]c(=O)c(CCNC(=O)c3ccc(Br)o3)cc12	-9%	0%	-2%	26%	12µM*	nt
C#CCOCCOCCOCCNc1nc(N2CCN(C(=O)Cn3cc(CCCCN)nn3)CC2)nc(N2CCN(C(=O)Cn3cc(CCCN=C(N)N)nn3)CC2)n1	-2%	-12%	-3%	34%	?	0.83µM*
CCOC(=O)C1=C(O)CSC1=Nc1ccc(Cl)cc1	?	0%	-11%	-2%	10µM*	10µM*
COc1ccccc1N(Cc1ccccc1)S(=O)(=O)c1cccc(C(=O)Nc2ncccc2C)c1	-1%	14%	?	40%	12µM*	?
Cc1c(NC(=O)c2ccccc2)cc(C(C)C)c(O)c1S(=O)(=O)c1ccc(Cl)cc1	nt	-2%	-4%	nt	nt	nt
S=C(Nc1ccc(Cl)cc1)Nc1cccc2cnccc12	-98%	0%	-14%	-53%	?	12µM*
O=C(NC1CCCCC1)c1ccc(CSc2nc3cccnc3n2Cc2cccc(F)c2)cc1	nt	-1%	15%	nt	nt	nt
CCOc1ccccc1-c1noc(CCC(=O)Nc2cccnc2)n1	8%	3%	4%	-2%	11%	8.3µM*
Cc1cc(C)c(NC(=O)NC2CCCCC2)c(C)c1	-16%	-7%	-5%	2%	-3%	6%
CC1(c2ccccc2)ON(c2ccccc2C(F)(F)F)C1=O (centres undefined)	1%	-11%	-3%	-1%	4.1µM*	?
Cc1ccc2occ(/C=N/NC(=O)c3ccccc3Br)c(=O)c2c1	-1%	3%	?	-18%	23%	4.7µM*
CCc1cccc(NC(=O)C(NS(=O)(=O)c2ccc3nc(C)sc3c2)C(C)C)c1 (centres undefined)	nt	-3%	7%	nt	nt	nt
COc1ccc(CCNC(=O)c2cc(-c3ccccc3O)n[nH]2)cc1OC	2%	-12%	?	-40%	13µM*	3%[5.75 µM]
Cc1ccc(N2C(=O)NC(=O)/C(=C\c3ccc([N+](=O)[O-])o3)C2=O)cc1	-2%	8.9µM*	0%	-29%	-4%	-19%
CCOC(=O)Cc1nc2ccccc2[nH]1	5%	3%	-12%	-15%	6%	12µM*
COc1cc2oc(=O)c(CC(=O)N3CCCCC3)c(C)c2cc1Cl	nt	10%	1%	nt	nt	nt
COc1ccccc1NC(=O)COC(=O)/C=C/c1ccc(OC)c(OC)c1	-8%	nt	nt	-6%	nt	nt
Cc1c(C(=O)N2CCOCC2)cc(C(C)(C)C)n1-c1ccccc1	0%	?	-3%	39%	9.3µM*	9.3µM*
CCCNC(=O)c1nnsc1S(=O)c1ccc(Cl)cc1 (centres undefined)	-31%	0.32µM*	-15%	-45%	?	?
Cc1ccc(/C=N/NC(=O)c2ccc(-c3ccccc3)cc2)o1	-3%	2%	-7%	-37%	?	?
CCn1c(SCC(=O)N2CCCCCC2)nc2c([nH]c3ccccc32)c1=O	?	1%	0%	-23%	-18%	?
C=CCOC(=O)/C(=C/c1cccc2ccccc12)NC(=O)c1ccccc1	-31%	3%	?	13µM*	-20%	?
CC(C(=O)N1CCOCC1)(c1ccccc1)c1ccccc1	-2%	0%	-6%	2%	?	-9%
CC1CCN(S(=O)(=O)c2cc(C(=O)N3CCN(c4ncccn4)CC3)ccc2Br)CC1	5%	5%	-9%	124%	?	7.4µM*
SMILES	SARS PLP yeast	Sm TGR block	AmpC detergent	AmpC no deterg	Pf growth 48h	Pf growth 96h
Cc1ccc[n+](CC(=O)Nc2ccc([N+](=O)[O-])cc2)c1	3%	35µM*	-13%	-23%	?	?
Oc1ccccc1-c1cncn1Cc1ccccc1	1%	-1%	-21%	-31%	nt	15µM*
COc1ccc(C(=O)Cn2c(=O)n3nc(CCn4nc(C)cc4C)nc3c3cc(OC)c(OC)cc32)cc1	nt	9%	6%	nt	nt	nt
Cc1ccc(CC2CC(=O)N(Cc3ccco3)C2=O)cc1 (centres undefined)	0%	13µM*	-13%	-19%	0%	19%
c1ccc(-c2oc3ncnc(NCCN4CCOCC4)c3c2-c2ccccc2)cc1	0%	-31%	?	186%	?	14%
O=C(Nc1cccc(C(F)(F)F)c1)C1CCCN1S(=O)(=O)c1cccc2cccnc12 (centres undefined)	0%	23%	-7%	2%	?	10µM*
O=C(COc1ccccc1)Nc1ccccc1C(=O)OCc1cc(=O)n2nc(C3CC3)sc2n1	nt	4%	-4%	nt	nt	nt
COc1ccc(-c2nnc(Nc3nc4c(OC)cccc4s3)o2)c(OC)c1	5%	-3%	5%	186%	10µM*	-37%
COc1ccc(N(CC(=O)NCc2ccccc2Cl)S(=O)(=O)c2c(C)nn(C)c2C)cc1	nt	0%	-3%	nt	nt	nt
COC(=O)c1cc2oc(C)cc2n1CC(=O)Nc1ccc(C)c(C)c1	-2%	-19%	?	-56%	0%	1.7µM*
COc1ccc(-c2nnc3ccc(SCC(=O)N4CCOCC4)nn23)cc1	1%	-5%	?	-8%	24%	34%
CCOc1ccc(NC(=O)CSc2nc3c(c(=O)n2C)SC(C)C3)cc1 (centres undefined)	-12%	-19%	?	-27%	13µM*	7.4µM*
C[C@]12CCC(=O)C=C1CCC1C2C(=O)C[C@]2(C)C1CC[C@]2(O)C(=O)CO (some centres undefined)	nt	nt	nt	nt	-6%	2%
NS(=O)(=O)c1ccc(CCNCC(=O)NC2CC2)cc1	0%	-24%	0%	-13%	33%	29%
Cc1ccc(NC(=O)C2CCN(c3cnccn3)CC2)cc1C	-1%	nt	-6%	1%	-13%	14%
Cc1csc(NC(=O)CCSCCc2ccccn2)n1	-3%	13%	-9%	-12%	nt	9.3µM*
COc1cc2c(cc1OC)C(c1ccc(F)cc1)N(c1ccc(F)cc1)C(=O)C2 (centres undefined)	nt	1%	11%	nt	nt	nt
Cc1nc2ccc(NC(=O)c3ccccc3)cc2s1	-1%	nt	2%	-14%	20%	0%

From PubChem
